According to ChEMBL document CHEMBL1961873, “Compounds: GSK PKIS; Assays: Nanosyn kinase panel” (2012):

Assays:
[1] = system: Epidermal growth factor receptor (Homo sapiens), P00533 [T790M]; conditions: at 1 µM
[2] = system: Epidermal growth factor receptor (Homo sapiens), P00533 [L858R,T790M]; conditions: at 0.1 µM
[3] = system: Epidermal growth factor receptor (Homo sapiens), P00533 [L858R,T790M]; conditions: at 1 µM
[4] = target: Ephrin type-A receptor 2 (Homo sapiens) (UniProt P29317); conditions: at 0.1 µM
[5] = target: Ephrin type-A receptor 2 (Homo sapiens) (UniProt P29317); conditions: at 1 µM
[6] = target: T1, Ephrin type-A receptor 3 (Homo sapiens) (UniProt P29320); conditions: at 0.1 µM
T1 sequence (whole entry): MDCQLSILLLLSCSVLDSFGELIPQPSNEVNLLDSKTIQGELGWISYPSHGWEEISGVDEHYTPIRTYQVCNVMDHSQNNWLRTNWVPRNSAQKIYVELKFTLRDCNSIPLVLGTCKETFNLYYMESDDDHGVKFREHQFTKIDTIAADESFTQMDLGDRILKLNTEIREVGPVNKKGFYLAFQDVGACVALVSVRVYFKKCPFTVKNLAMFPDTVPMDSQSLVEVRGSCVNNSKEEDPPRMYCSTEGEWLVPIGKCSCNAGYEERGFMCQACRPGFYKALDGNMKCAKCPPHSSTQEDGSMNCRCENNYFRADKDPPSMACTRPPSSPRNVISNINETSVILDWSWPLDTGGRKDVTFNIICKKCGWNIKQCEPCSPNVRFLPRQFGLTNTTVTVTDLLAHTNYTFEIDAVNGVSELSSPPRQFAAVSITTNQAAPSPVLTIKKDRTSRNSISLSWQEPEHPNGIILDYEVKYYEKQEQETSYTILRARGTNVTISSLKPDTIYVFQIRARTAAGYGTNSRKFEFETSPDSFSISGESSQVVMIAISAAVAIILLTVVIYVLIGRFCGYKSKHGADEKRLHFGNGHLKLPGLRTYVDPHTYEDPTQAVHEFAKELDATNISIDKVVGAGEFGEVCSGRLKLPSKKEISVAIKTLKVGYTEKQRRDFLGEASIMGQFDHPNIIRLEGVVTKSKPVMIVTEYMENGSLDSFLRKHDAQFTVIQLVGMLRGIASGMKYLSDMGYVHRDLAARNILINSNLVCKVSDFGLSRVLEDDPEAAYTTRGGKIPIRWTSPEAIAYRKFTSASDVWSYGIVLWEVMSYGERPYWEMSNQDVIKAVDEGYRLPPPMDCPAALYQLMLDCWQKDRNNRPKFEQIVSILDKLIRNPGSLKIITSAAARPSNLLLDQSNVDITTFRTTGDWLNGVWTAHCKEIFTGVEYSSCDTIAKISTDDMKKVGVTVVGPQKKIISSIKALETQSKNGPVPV

[7] = target: T1, Ephrin type-A receptor 3 (Homo sapiens); conditions: at 1 µM
[8] = target: Ephrin type-A receptor 4 (Homo sapiens) (UniProt P54764); conditions: at 0.1 µM
[9] = target: Ephrin type-A receptor 4 (Homo sapiens) (UniProt P54764); conditions: at 1 µM
[10] = target: T2, Ephrin type-B receptor 2 (Homo sapiens) (UniProt P29323); conditions: at 0.1 µM
T2 sequence (whole entry): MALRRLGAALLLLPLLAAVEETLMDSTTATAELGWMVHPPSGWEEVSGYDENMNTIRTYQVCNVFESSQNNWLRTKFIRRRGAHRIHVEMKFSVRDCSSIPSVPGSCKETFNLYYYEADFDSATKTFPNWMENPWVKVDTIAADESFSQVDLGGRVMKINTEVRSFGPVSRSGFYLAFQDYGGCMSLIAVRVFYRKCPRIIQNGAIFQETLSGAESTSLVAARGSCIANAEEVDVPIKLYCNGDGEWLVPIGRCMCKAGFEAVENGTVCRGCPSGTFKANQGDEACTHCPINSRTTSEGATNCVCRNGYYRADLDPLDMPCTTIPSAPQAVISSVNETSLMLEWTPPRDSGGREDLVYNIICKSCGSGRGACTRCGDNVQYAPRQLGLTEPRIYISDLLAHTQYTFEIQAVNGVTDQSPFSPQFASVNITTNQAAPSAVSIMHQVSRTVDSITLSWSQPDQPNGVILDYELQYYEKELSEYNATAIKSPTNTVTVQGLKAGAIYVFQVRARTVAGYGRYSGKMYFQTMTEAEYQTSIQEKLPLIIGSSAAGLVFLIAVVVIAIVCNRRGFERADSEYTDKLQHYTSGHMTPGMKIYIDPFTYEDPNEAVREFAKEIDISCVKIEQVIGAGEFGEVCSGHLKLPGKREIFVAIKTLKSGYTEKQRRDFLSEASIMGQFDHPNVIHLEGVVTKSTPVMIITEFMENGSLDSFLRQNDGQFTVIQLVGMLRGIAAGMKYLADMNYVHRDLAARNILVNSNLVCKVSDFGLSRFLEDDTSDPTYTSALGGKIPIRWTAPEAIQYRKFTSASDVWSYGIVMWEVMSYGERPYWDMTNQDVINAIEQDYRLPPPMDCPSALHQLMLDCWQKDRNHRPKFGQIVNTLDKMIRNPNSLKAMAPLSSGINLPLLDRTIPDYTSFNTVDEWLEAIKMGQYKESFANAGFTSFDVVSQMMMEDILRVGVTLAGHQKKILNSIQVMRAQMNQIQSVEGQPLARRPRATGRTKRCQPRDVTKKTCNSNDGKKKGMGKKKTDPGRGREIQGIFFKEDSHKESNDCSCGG

[11] = target: T2, Ephrin type-B receptor 2 (Homo sapiens); conditions: at 1 µM
[12] = target: T3, Ephrin type-B receptor 3 (Homo sapiens) (UniProt P54753); conditions: at 0.1 µM
T3 sequence (whole entry): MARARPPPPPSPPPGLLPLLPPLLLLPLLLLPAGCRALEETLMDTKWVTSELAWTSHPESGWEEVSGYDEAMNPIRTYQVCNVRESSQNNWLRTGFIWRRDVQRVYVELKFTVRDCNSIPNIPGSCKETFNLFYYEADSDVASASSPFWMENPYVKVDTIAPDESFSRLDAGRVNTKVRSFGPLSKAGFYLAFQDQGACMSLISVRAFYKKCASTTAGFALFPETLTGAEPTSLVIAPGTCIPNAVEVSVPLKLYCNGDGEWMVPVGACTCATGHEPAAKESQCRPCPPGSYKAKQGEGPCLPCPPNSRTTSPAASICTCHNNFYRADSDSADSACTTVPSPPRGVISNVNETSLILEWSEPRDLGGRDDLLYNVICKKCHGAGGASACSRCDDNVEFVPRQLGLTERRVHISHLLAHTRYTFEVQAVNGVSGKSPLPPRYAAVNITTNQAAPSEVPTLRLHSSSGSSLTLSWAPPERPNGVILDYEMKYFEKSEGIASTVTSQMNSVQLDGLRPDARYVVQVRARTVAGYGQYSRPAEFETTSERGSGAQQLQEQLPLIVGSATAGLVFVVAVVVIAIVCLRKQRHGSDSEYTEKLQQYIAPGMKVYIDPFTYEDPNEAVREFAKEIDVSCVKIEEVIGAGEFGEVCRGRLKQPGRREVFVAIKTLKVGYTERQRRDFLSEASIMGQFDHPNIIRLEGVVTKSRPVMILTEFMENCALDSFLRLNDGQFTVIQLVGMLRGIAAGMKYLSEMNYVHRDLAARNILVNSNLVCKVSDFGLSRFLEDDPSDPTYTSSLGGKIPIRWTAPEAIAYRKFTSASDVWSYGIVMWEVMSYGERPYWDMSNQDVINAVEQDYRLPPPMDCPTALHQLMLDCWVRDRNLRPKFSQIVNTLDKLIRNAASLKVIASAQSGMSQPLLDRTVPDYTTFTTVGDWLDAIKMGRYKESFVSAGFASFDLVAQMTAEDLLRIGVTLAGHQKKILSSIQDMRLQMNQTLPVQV

[13] = target: T3, Ephrin type-B receptor 3 (Homo sapiens); conditions: at 1 µM
[14] = target: T4, Ephrin type-B receptor 4 (Homo sapiens) (UniProt P54760); conditions: at 0.1 µM
T4 sequence (whole entry): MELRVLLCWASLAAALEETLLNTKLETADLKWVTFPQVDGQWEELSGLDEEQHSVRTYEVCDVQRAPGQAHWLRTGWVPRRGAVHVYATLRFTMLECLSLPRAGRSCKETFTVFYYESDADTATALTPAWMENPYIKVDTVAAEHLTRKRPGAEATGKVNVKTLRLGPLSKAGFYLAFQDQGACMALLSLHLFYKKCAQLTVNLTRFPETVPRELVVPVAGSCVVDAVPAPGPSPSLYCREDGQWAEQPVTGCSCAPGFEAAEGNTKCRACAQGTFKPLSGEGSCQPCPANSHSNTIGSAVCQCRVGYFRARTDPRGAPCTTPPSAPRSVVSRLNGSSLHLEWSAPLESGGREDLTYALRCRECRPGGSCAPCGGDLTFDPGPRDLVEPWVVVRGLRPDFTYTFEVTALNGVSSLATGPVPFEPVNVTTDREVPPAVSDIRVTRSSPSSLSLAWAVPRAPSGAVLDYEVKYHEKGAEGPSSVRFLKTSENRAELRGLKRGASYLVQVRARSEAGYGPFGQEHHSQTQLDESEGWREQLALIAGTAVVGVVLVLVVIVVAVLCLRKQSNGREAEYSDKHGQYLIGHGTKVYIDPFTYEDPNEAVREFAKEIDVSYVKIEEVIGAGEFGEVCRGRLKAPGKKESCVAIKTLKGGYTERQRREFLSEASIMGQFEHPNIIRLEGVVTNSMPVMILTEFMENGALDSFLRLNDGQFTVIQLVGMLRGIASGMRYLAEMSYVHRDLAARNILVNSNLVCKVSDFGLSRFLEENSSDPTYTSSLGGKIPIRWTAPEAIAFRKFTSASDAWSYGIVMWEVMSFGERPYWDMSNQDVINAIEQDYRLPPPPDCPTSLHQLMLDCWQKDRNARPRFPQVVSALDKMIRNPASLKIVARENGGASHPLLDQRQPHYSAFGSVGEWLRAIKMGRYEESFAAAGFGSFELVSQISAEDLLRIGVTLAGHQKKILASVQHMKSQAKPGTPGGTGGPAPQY

[15] = target: T4, Ephrin type-B receptor 4 (Homo sapiens); conditions: at 1 µM
[16] = target: Receptor tyrosine-protein kinase erbB-2 (Homo sapiens) (UniProt P04626); conditions: at 0.1 µM
[17] = target: Receptor tyrosine-protein kinase erbB-2 (Homo sapiens) (UniProt P04626); conditions: at 1 µM
[18] = target: Receptor tyrosine-protein kinase erbB-4 (Homo sapiens) (UniProt Q15303); conditions: at 0.1 µM
[19] = target: Receptor tyrosine-protein kinase erbB-4 (Homo sapiens) (UniProt Q15303); conditions: at 1 µM
[20] = target: Tyrosine-protein kinase Fer (Homo sapiens) (UniProt P16591); conditions: at 0.1 µM;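 further: reported figures are averaged percent inhibition of FER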

Sequence of Ephrin type-A receptor 4 (Homo sapiens) (P54764 whole entry): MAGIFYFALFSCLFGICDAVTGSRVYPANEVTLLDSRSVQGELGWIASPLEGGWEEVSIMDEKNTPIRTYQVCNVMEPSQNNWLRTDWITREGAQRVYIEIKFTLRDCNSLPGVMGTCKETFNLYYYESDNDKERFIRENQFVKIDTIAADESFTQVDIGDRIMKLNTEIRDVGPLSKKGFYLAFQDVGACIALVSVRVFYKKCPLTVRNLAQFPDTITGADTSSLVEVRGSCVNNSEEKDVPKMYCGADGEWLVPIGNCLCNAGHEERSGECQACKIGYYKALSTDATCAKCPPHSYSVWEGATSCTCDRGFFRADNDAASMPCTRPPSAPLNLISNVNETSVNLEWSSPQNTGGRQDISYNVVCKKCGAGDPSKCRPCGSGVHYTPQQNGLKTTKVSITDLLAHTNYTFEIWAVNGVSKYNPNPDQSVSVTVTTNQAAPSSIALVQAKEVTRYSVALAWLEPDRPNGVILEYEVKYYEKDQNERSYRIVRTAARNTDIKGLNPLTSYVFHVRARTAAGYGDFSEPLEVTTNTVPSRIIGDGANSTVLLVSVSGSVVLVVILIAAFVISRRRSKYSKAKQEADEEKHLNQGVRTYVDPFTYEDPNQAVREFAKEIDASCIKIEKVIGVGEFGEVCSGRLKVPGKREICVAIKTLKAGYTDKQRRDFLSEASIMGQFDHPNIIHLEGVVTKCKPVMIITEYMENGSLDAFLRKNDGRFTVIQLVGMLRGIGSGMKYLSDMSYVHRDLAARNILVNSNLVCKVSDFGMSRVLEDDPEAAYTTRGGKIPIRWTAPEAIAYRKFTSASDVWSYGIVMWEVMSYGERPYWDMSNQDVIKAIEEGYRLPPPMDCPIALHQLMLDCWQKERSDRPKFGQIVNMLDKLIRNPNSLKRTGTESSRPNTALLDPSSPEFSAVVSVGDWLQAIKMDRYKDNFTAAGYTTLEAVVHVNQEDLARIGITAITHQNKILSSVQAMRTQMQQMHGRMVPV
Sequence of Epidermal growth factor receptor (Homo sapiens), P00533 [T790M] (P00533 whole entry T790M): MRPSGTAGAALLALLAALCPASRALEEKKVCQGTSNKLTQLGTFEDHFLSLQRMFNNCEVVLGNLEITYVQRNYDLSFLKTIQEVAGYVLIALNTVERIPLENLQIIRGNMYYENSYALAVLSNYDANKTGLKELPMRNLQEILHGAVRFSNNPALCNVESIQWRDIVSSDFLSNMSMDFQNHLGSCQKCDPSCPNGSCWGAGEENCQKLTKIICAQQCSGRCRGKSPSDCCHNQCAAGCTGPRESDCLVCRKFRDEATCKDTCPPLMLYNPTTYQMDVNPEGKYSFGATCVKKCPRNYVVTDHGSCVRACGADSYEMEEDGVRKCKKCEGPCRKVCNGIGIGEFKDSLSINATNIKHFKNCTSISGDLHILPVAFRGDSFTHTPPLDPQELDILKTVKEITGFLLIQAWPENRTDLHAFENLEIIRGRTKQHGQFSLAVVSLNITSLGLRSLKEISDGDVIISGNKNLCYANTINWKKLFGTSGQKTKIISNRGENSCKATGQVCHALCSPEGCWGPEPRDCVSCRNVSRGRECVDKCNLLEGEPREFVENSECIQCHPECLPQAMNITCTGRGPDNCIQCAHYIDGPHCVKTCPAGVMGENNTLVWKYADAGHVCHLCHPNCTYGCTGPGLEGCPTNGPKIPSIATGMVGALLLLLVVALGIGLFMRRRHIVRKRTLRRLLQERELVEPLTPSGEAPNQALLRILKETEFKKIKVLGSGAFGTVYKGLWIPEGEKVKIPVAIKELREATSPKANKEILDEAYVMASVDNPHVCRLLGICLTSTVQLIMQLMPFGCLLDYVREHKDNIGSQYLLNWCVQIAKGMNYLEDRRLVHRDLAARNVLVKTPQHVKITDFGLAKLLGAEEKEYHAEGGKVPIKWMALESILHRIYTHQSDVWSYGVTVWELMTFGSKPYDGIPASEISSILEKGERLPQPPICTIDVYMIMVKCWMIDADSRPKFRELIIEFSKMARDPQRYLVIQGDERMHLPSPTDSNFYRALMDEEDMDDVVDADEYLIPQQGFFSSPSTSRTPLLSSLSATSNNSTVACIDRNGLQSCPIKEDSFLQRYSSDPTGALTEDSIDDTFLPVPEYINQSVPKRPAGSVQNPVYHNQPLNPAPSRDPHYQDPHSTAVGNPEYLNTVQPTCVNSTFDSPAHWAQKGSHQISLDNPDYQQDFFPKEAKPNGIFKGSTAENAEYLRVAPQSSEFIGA
Sequence of Receptor tyrosine-protein kinase erbB-4 (Homo sapiens) (Q15303 whole entry): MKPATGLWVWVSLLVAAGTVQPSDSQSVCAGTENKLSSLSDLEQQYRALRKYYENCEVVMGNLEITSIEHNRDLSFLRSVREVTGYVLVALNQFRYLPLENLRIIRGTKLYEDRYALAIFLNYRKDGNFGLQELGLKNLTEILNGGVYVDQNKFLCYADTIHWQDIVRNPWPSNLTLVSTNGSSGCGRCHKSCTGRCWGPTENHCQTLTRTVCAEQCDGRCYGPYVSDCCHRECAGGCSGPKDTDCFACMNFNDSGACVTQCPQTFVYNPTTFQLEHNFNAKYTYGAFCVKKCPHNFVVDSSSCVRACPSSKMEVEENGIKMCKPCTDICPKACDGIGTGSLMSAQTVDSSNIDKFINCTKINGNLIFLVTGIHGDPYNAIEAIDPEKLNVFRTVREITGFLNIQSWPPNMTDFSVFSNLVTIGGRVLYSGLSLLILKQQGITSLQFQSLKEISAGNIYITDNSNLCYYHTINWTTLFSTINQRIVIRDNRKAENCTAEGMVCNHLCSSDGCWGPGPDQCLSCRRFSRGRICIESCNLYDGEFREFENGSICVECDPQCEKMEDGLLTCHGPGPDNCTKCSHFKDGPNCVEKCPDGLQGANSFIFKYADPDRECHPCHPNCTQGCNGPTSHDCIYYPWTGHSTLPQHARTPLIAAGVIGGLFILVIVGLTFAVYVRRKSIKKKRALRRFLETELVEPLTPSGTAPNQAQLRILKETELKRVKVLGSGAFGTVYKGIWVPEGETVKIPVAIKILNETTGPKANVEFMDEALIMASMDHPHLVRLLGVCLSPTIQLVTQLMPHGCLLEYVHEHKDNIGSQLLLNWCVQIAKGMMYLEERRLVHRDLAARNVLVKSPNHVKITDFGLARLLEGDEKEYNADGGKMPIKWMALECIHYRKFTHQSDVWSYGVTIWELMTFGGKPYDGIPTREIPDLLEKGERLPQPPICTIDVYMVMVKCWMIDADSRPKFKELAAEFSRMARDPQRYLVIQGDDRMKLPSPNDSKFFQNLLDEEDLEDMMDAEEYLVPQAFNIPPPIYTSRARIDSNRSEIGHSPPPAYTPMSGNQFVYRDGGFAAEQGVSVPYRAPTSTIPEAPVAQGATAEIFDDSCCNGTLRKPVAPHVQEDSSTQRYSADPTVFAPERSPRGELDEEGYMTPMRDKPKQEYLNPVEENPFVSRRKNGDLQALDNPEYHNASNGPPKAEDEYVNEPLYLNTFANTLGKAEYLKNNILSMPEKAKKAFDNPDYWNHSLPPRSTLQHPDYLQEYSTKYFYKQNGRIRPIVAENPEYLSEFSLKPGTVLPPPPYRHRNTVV
Sequence of Ephrin type-A receptor 2 (Homo sapiens) (P29317 whole entry): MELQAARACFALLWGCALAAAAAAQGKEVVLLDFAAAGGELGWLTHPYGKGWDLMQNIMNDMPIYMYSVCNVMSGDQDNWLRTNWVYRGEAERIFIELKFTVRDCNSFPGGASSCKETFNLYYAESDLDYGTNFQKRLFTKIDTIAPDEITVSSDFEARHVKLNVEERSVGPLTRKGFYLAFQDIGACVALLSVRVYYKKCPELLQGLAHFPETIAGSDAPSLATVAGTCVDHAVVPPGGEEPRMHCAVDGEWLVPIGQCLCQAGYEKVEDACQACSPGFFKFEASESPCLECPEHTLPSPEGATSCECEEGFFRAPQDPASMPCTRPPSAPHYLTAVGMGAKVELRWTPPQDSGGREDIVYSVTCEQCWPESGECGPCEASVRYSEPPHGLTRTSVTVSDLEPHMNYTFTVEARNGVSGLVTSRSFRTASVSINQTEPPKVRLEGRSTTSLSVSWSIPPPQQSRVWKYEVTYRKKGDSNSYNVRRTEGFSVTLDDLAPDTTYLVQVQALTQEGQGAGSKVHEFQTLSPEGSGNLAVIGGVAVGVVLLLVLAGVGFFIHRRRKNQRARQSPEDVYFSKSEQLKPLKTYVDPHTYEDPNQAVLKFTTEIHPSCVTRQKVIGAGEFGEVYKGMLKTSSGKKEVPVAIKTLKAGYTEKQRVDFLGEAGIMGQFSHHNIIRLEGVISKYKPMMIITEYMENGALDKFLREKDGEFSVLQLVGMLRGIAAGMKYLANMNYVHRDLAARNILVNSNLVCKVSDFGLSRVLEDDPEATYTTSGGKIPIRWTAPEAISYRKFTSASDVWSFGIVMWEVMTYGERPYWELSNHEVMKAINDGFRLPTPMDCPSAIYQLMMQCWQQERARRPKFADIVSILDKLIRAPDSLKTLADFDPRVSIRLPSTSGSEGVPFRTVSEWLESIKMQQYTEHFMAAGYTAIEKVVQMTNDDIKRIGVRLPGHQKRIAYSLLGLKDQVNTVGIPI

| Compound | inhibition [1] | inhibition [2] | inhibition [3] | inhibition [4] | inhibition [5] | inhibition [6] | inhibition [7] | inhibition [8] | inhibition [9] | inhibition [10] | inhibition [11] | inhibition [12] | inhibition [13] | inhibition [14] | inhibition [15] | inhibition [16] | inhibition [17] | inhibition [18] | inhibition [19] | inhibition [20] |
| --- | --- | --- | --- | --- | --- | --- | --- | --- | --- | --- | --- | --- | --- | --- | --- | --- | --- | --- | --- | --- |
| Fc1ccc(-c2ncn(C3CCNCC3)c2-c2ccnc(Oc3ccc(Oc4ccccc4)cc3)n2)cc1 | 4.11% | 1.7% | 6.06% | 1.86% | 1.01% | 2.44% | 4.03% | 6.9% | 7.87% | 7.52% | 7.3% | 4.75% | 2.76% | 2.74% | 2.19% | 3.95% | 2.11% | 6.47% | 9.01% | 1.51% |
| O=C(NCC1CC1)c1ccc(-c2cccc(C(=O)NC3CC3)c2)cc1 | -1.31% | -1.91% | 3.8% | 2.47% | 1.67% | 2.75% | 4.67% | 4.89% | -0.51% | 6.78% | 11.8% | 3.55% | 2.98% | 1.37% | 1.03% | -0.54% | 1.1% | 16.7% | 6.05% | 0.26% |
| NC(=O)c1ccc(Oc2nccc(-c3c(-c4ccc(F)cc4)ncn3C3CCNCC3)n2)cc1 | 4.36% | 3.71% | 1.81% | 2.58% | 1.73% | 2.37% | 5.3% | 8.5% | 11% | 8.08% | 4.72% | 4.03% | 3.75% | 3.7% | 3.09% | 3.73% | 3.35% | 5.71% | 8.73% | 7.08% |
| Fc1ccc(-c2nc3n(c2-c2ccncc2)CCS3)cc1 | 0.86% | 1.02% | 1.42% | -3.82% | -3.6% | -0.22% | -0.79% | 6.24% | 3.74% | 3.72% | 7.66% | 2.13% | -1.28% | -0.26% | -2.49% | 4.16% | 1.23% | 9.02% | 10% | 2.18% |
| N#Cc1ccc(Oc2nccc(-c3c(-c4ccc(F)cc4)ncn3C3CCNCC3)n2)cc1 | 3.42% | -0.53% | 0.7% | 0.81% | 0.1% | 2.13% | 3.63% | 7.21% | 9.65% | 11% | 10.3% | 5.17% | 5.31% | -0.34% | 2.48% | 4.34% | 2.33% | 9.54% | 11.9% | 3.43% |
| CS(=O)(=O)CCNCc1cc(-c2cc3c(Nc4ccc(OCc5cccc(F)c5)c(Cl)c4)ncnc3s2)cs1 | 6.23% | 1.25% | 6.55% | 0.54% | -0.67% | 1.87% | 2.18% | 8.11% | 10.4% | 12.3% | 7.92% | 0.62% | 4.6% | -0.19% | 2.96% | 3.61% | 60.2% | 22.7% | 76.7% | 2.65% |
